Source: PubChem
Shown are actives, neighbours in structure and some others; about 2.3% of the full set was active somewhere.
FUS yeast rescue: qHTS for Suppressors of FUS Proteinopathy: Primary screen using FUS-linked yeast assay; S. cerevisiae FUS-expressing, growth rescue, OD600, 24 h; Potency, µM (top dose mostly 76.6 µM), most hits filed as activators; 390,000 compounds, 0.24% hits;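 also: potency is read from the fitted curve at half-maximal effect; plate controls were DMSO vehicle for no effect and reference control for full effect; nearly all actives have a fitted effect of over 55% in size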
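Compound concentration series was pinned onto galactose-induced FUS-expressing yeast seeded at OD 0.005. Plates sat 24hr at 30C; absorbance at 600 nm gave growth. DMSO served as background control.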
Abeta rescue: qHTS for compounds that reverse cellular toxicity of Amyloid beta (A-beta) peptide in yeast: Primary Screen; yeast expressing A-beta42, growth rescue, OD600, 48 h; response scale: 0% DMSO, 100% iron-clioquinol control; Potency, µM (highest dose often 46.1 µM), actives largely listed as activators; 410,000 compounds, 0.063% hits; also: potency is read from the fitted curve at half-maximal effect; nearly all actives have a fitted effect of over 55% in size
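Growth rescue measured by 600 nm absorbance after 48 h yeast culture at 30 C with compound. Values normalized between DMSO and an equimolar ferric chloride plus clioquinol control.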
TDP43 rescue: qHTS of TDP-43 Inhibitors; TDP-43 expressing yeast growth rescue, BacTiter-Glo, 24 h; Potency, µM (highest dose often 46.1 µM), without a hit: at the highest dose growth rescue (activation), hits mostly activators; 410,000 compounds, 1.8% hits; AID 652104, 2013; also: potency is read from the fitted curve at half-maximal effect; % of control where 0% means no effect; nearly all actives have a fitted effect of over 50% in size
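Readout is BacTiter-Glo luminescence of cell growth, so inhibitors register as activators. TDP-43-expressing yeast at OD600=0.02 in galactose medium, after raffinose pregrowth to mid-log, were incubated with compound for 24 hr at 30 deg C.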
CCT modulator: High-Throughput Screening for Modulators of Cytosolic Chaperonin Activity; purified chaperonin ATPase assay, HTRF ADP detection, 30 min; activity change, % (test concentration not listed), hits read low; 360,000 compounds, 0.3% hits; in the data active = activity change below about -30%; also: % is scaled to controls: 0 for no effect and ±100 for the full control effect
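TRiC at 40 or 20 nM final (batch-dependent) in 30 mM Tris pH 7.4, 100 mM KCl, 5 mM MgCl2, 1 mM DTT, with compound at single 76 uM and 10 uM ATP, 30 min at 37 deg C. ADP detected by HTRF Transcreener, 665/615 ratio.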
aSyn rescue: qHTS of alpha-syn Inhibitors; Yeast expressing alpha-synuclein, growth rescue, BacTiter-Glo, 24 h; Potency, µM (doses to about 46.1 µM), for the others: top-dose growth rescue (activation), usual class: activators; 370,000 compounds, 0.14% hits; AID 652106, 2013; also: potency is read from the fitted curve at half-maximal effect; % of control where 0% means no effect; nearly all actives have a fitted effect of over 65% in size
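Readout is rescue of growth in alpha-synuclein-expressing yeast, so inhibitors of toxicity appear as activators. Growth after 24 hr at 30 deg C in galactose medium is quantified by luminescence.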
Mm-Cpn inhibitor: Inhibitors of TCP-1 ring complex (TRiC) of Methanococcus maripaludis (MmCpn): qHTS; Chaperonin Mm-Cpn (Methanococcus maripaludis); 330,000 compounds, 0.031% hits; Potency, µM (series often up to 76.9 µM), inactives show at the highest dose activity, negative = inhibition, most hits filed as inhibitors; purified Mm-Cpn ATPase, ADP Transcreener TR-FRET; also: potency is read from the fitted curve at half-maximal effect; % is scaled to controls: 0 for no effect and ±100 for the full control effect; nearly all actives have a fitted effect of over 80% in size
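Purified archaeal chaperonin (25 nM final) was preincubated with compound for 10 min at 37°C, then ATP (10 uM final) was added for 30 min at 37°C in Tris pH 7.4/KCl/MgCl2/DTT buffer. ADP was quantified by HTRF Transcreener TR-FRET.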
Starred values were filed as active, the others as inactive. Unless noted, calls follow the shape of the dose curve; as a rule, active = well fitted curve in the direction sought with a large enough effect; inconclusive = small, poorly fitted or top-dose-only effect, or another doubt; inactive = no such curve, though single readings can be large; an effect the other way counts as inactive or inconclusive.

For COc1ccc(NC(=O)CSc2nc3sc4c(c3c(=O)n2-c2ccc(OC)cc2)CCN(C)C4)cc1 the results were FUS yeast rescue inconclusive, Abeta rescue inactive, TDP43 rescue 4.0%, CCT modulator -3.2, aSyn rescue -0.6% and Mm-Cpn inhibitor inconclusive.
Screening CCc1ccc(-c2nnn(CCC(=O)OC)n2)cc1 returned FUS yeast rescue inactive, Abeta rescue inactive, TDP43 rescue 15.8µM*, CCT modulator -3.7, aSyn rescue 8.4% and Mm-Cpn inhibitor 1.8%.
`CCc1ccc(OCC(=O)NCCc2ccc3c(c2)OCCO3)cc1` gave FUS yeast rescue inactive, Abeta rescue inactive, TDP43 rescue 31.6µM*, CCT modulator -1.3, aSyn rescue 7.8% and Mm-Cpn inhibitor -3.1%.
Nc1nc(NCc2ccc(F)cc2)c2[nH]cnc2n1 was read as aSyn rescue 8.1%.
Screening N#Cc1ccc(C(=O)Oc2coc(CSc3ncccn3)cc2=O)cc1 returned FUS yeast rescue inactive.
`CC(=O)N1CCN(C(=O)CCNS(=O)(=O)c2ccc(Br)cc2)CC1` gave FUS yeast rescue inactive, Abeta rescue inactive, TDP43 rescue 11.1%, CCT modulator -2.1, aSyn rescue -2.6% and Mm-Cpn inhibitor -1.8%.
N#Cc1cnc(SCCc2ccccc2)nc1N was read as FUS yeast rescue inactive, Abeta rescue inactive, TDP43 rescue 12.6µM*, CCT modulator 2.9, aSyn rescue 0.8% and Mm-Cpn inhibitor -5.5%.
Screening CCOc1ccc(C(=O)CSc2nnc(SCc3ccc(Cl)cc3)s2)cc1 returned FUS yeast rescue inactive.
Screening O=[N+]([O-])c1ccc(/C=N/Nc2nc(N3CCCCC3)nc(N3CCCCC3)n2)cc1 returned FUS yeast rescue inactive, Abeta rescue inactive, TDP43 rescue 5.2%, CCT modulator -2.9, aSyn rescue -2.3% and Mm-Cpn inhibitor 0.8%.
C=CCN1[C@@H](CC(C)C)COc2cccc(F)c2S1(=O)=O was read as FUS yeast rescue inactive.
O=C(CCn1nnc2ccccc21)N1CCN(Cc2ccc3c(c2)OCO3)CC1 was read as FUS yeast rescue inactive.
For O=S(=O)(c1ccc(F)cc1)N1CCN(c2nc(-c3cccs3)nc3cc(Cl)ccc23)CC1 the results were aSyn rescue 1.9%.
Screening CCCCN(C)C(=O)CSc1nnc(-c2cc(OC)c(OC)c(OC)c2)o1 returned FUS yeast rescue inactive.
Screening Cc1ccc2cc(C#N)c(N3CCCN(S(=O)(=O)c4ccccc4)CC3)nc2c1C returned FUS yeast rescue 6.31µM*, Abeta rescue inactive, TDP43 rescue -12.5%, CCT modulator -0.6 and aSyn rescue 8.8%.
Screening COc1cc2nc(N3CCCN(C)CC3)nc(NC3CCN(Cc4ccccc4)CC3)c2cc1OC returned aSyn rescue 6.7%.
`CC(C)(C)c1ccc(S(=O)(=O)N2CCCC(C(=O)N3CCN(Cc4ccccc4)CC3)C2)cc1` (configuration not stated) gave FUS yeast rescue inactive.
`O=C(/C=C/c1c(Cl)cccc1Cl)N1CCN(c2ncccn2)CC1` gave FUS yeast rescue inactive, Abeta rescue inactive, TDP43 rescue 11.2µM*, CCT modulator -4.6, aSyn rescue inconclusive and Mm-Cpn inhibitor 1.2%.
For C[C@@H]1Cc2[nH][nH]c(=O)c2[C@H](c2ccc(Cl)cc2)O1 the results were FUS yeast rescue inactive, Abeta rescue inactive, TDP43 rescue 29.3%, CCT modulator -1.8 and aSyn rescue -0.2%.
O=C(COc1ccc2ccccc2c1Br)N1CCCC1 was read as FUS yeast rescue inactive, Abeta rescue inactive, TDP43 rescue 11.2µM*, CCT modulator -1.0, aSyn rescue 4.8% and Mm-Cpn inhibitor -4.9%.
`Cc1ccc(S(=O)(=O)Nc2cccc3cccnc23)c([N+](=O)[O-])c1` gave FUS yeast rescue inactive, Abeta rescue inactive, TDP43 rescue 7.94µM*, CCT modulator 0.3, aSyn rescue 17.8µM* and Mm-Cpn inhibitor 0.3%.
COc1ccc([C@@H]2[C@@H]3C(=O)N(C(C)(C)C)C(=O)[C@@H]3[C@]3(Cc4ccc(Cl)cc4)C(=O)N(c4cccc(Br)c4)C(=O)N23)cc1 was read as FUS yeast rescue inactive, Abeta rescue inactive, TDP43 rescue -5.1%, CCT modulator -1.0, aSyn rescue -1.0% and Mm-Cpn inhibitor -0.6%.
`CCOC(=O)Cc1c(-c2cccc(Br)c2)nc2c3ccccc3ccn12` gave FUS yeast rescue inactive, Abeta rescue inactive, TDP43 rescue 22.4µM*, CCT modulator -0.6 and aSyn rescue 8.0%.
`COc1cc(S(=O)(=O)n2ccc(C)n2)ccc1Cl` gave FUS yeast rescue inactive, Abeta rescue inactive, CCT modulator -47.9*, aSyn rescue 2.5% and Mm-Cpn inhibitor 0.6%.
For COc1ccc(CCNC(=S)NC(=O)c2cccc([N+](=O)[O-])c2)cc1OC the results were Abeta rescue inactive, TDP43 rescue 12.6µM*, CCT modulator 0.1, aSyn rescue -1.5% and Mm-Cpn inhibitor -0.6%.
For Cc1ccc(C)c(NC(=O)Cn2nnc(-c3ccc(N4CCOCC4)cc3)n2)c1 the results were FUS yeast rescue inactive, Abeta rescue inactive, TDP43 rescue 2.8%, CCT modulator -78.5*, aSyn rescue -7.7% and Mm-Cpn inhibitor -0.1%.
